Our source for the activity, negative = inhibition and AC50 values is PubChem BioAssay AID1851 (National Center for Advancing Translational Sciences (NCATS), 2009).

About 5,100 (32%) of roughly 16,000 compounds were called active. Roughly 25% stayed inconclusive and do not appear here. The list shows a part of the results. A number with no mark means an inactive call. Calls follow the shape of the dose curve; as a rule, active = well fitted curve in the direction sought with a large enough effect; inconclusive = small, poorly fitted or top-dose-only effect, or effect the other way; inactive = no such curve, though single readings can be large or run the other way.
% is scaled to controls: 0 for no effect and ±100 for the full control effect.

Sequence of Cytochrome P450 3A4 (Homo sapiens) (P08684 whole entry, looked up): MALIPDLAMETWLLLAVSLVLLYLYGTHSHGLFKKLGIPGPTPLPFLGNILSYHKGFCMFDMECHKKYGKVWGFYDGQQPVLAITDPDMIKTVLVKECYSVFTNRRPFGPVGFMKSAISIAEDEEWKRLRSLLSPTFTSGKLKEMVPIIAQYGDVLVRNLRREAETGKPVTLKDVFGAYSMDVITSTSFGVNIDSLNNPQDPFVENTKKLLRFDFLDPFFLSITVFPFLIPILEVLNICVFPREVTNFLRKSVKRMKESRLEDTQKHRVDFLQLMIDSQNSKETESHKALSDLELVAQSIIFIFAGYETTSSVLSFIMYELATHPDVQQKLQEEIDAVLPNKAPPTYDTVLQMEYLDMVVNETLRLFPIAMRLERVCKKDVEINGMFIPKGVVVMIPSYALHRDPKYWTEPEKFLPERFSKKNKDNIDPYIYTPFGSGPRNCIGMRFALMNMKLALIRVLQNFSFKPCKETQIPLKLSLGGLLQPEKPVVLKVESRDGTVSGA

The experiment has as its target Cytochrome P450 3A4 (Homo sapiens) (UniProt P08684). In words: Cytochrome panel assay with activity outcomes. The note with it: recombinant CYP, pro-luciferin dealkylation, luminescence, p450-cyp3a4; series mostly up to 57.1 µM.
In the case of `CN1[C@@H](CC(=O)c2ccccc2)CCC[C@@H]1C[C@@H](O)c1ccccc1`, the activity, negative = inhibition entry was “inactive”. `c1ccc2c(N3CCNCC3)cccc2c1`: the activity, negative = inhibition entry was “inactive”.

For `Fc1ccc(CCNCc2ccc(Cl)c(Cl)c2)cc1`, the activity, negative = inhibition was -18.5% [at 2.29 µM].

Take `C=C(C)[C@H]1CC[C@]2(CO)CC[C@]3(C)[C@@H](CC[C@H]4[C@@]5(C)CC[C@@H](O)C(C)(C)[C@@H]5CC[C@@]43C)[C@H]12`: the activity, negative = inhibition is -23.2% [at 25.6 µM]. On to `COC(=O)C1=CCCN(C)C1`, for which the activity, negative = inhibition result is “inactive”. The same measure, in the same setting: in the case of `c1ccc(CCN2CCOCC2)nc1` it was -6.24% [at 11.4 µM].

Consider `OCc1cnc[nH]1`, for which the activity, negative = inhibition result was “inactive”. In the case of `O=C(CNS(=O)(=O)c1cccs1)N1CCC2(CC1)OCCO2`, the activity, negative = inhibition result was “inactive”. As to `NC(N)=NC(=O)c1nc(Cl)c(N)nc1N`, the activity, negative = inhibition entry was “inactive”. A word on the AC50: it is the concentration at which the activity in the assay is half-maximal. In the case of `Nc1nc(OCc2ccccc2)c2[nH]cnc2n1`, the concentration at half-maximal activity (AC50) is 7.94 µM (active). In the case of `CCCN(CCC)C1Cc2cc(OC)c(OC)cc2C1`, the activity, negative = inhibition entry was “inactive”. Still for that read-out and setting: in the case of `C[C@@H]1O[C@H]1P(=O)(O)O` it was “inactive”; in that of `c1ccc2c(c1)OC[C@@H](C1=NCCN1)O2`, “inactive”. Consider `CCn1c(O)c(C(c2ccccn2)c2c(O)n(CC)c(=S)[nH]c2=O)c(=O)[nH]c1=S`, for which the activity, negative = inhibition entry is “inactive”. For the molecule `CN1C(=O)CCS(=O)(=O)[C@@H]1c1ccc(Cl)cc1`, the activity, negative = inhibition was -19.6% [at 25.6 µM]. As to `Cc1o[nH]c(=O)c1C[C@H](N)C(=O)O`, the activity, negative = inhibition entry is “inactive”. Regarding `NC(=O)CI`, the concentration at half-maximal activity (AC50) was 0.0631 µM (active).

As for `C[C@H](OP(=O)(O)O)[C@H](N)C(=O)O`, the activity, negative = inhibition was -9.79% [at 11.4 µM].

On to `CCCCn1c(N)c(C(=O)NCc2cccs2)c2nc3ccccc3nc21`, for which the activity, negative = inhibition was -29.4% [at 2.29 µM].

For the molecule `C[C@@]12CC[C@H](O)C[C@@H]1CC[C@H]1[C@H]2CC[C@@]2(C)[C@@H](C3=CC(=O)OC3)CC[C@]12O`, the AC50 is 3.16 µM (active).

Turning to `O=S1(=O)N(CCN2CC=C(c3c[nH]c4cc(F)ccc34)CC2)c2cccc3c2N1CCC3`, the AC50 is 5.01 µM (active). As for `CC(=O)OC1N=C(c2ccccc2)c2cc(Br)ccc2N(C)C1=O` (stereo not given), the activity, negative = inhibition result is “inactive”. For `CC(C)=C[C@H]1[C@@H](C(=O)OCc2cc3c(cc2Cl)OCO3)C1(C)C`, the half-maximal activity concentration (AC50) was 0.316 µM (active).

As for `COc1cc2c3cc1Oc1cc(ccc1O)C[C@@H]1c4c(cc(OC)c(O)c4Oc4cccc(c4)C[C@H]3N(C)CC2)CC[N+]1(C)C`, the activity, negative = inhibition entry is “inactive”. Regarding `C[C@]12N[C@@H](Cc3ccccc31)c1ccccc12`, the activity, negative = inhibition result was “inactive”. On the same count and under the same terms, for `NC(=O)CN1C[C@@H](O)CC1=O` the value was “inactive”. On to `C=C(C)[C@H]1CN[C@H](C(=O)O)[C@@H]1CC(=O)O`, for which the activity, negative = inhibition result is “inactive”.

As to `O=C(Oc1ccc(S(=O)(=O)F)cc1F)c1ccccc1Cl`, the activity, negative = inhibition is -5.64% [at 11.4 µM]. As for `CCN(CC)c1ccc(/C=C2/C(=O)NC(=O)N(CC3CCCO3)C2=O)cc1` (stereo not given), the activity, negative = inhibition result was “inactive”.

For the molecule `O=c1ccc2[nH]cc(C3=CCNCC3)c2[nH]1`, the activity, negative = inhibition entry was “inactive”. Consider `CC(C)CNCCc1ccccn1`, for which the activity, negative = inhibition was -8.38% [at 11.4 µM]. In the case of `COc1cc2c(cc1OC)[C@@]13CCN4CC5=CCO[C@H](CC(=O)O)[C@@H]([C@H]1N2)[C@H]5C[C@H]43`, the activity, negative = inhibition was -10.2% [at 11.4 µM]. For `CC(C)NP(=O)(NC(C)C)OP(=O)(NC(C)C)NC(C)C`, the activity, negative = inhibition result was “inactive”. Regarding `N#CCCN`, the activity, negative = inhibition entry is “inactive”. As for `C[C@@H]1O[C@H](C[N+](C)(C)C)CS1`, the activity, negative = inhibition result was “inactive”. The same measure, in the same setting: in the case of `CS(=N)(=O)CC[C@H](N)P(=O)(O)O` (stereo not given in full) it was 1.43% [at 11.4 µM]. For the molecule `CC[C@@H](CO)Nc1nc(NCc2ccccc2)c2ncn(C(C)C)c2n1`, the AC50 was 12.6 µM (active). As to `COCCCN1Cc2ccccc2C1=N`, the activity, negative = inhibition entry is “inactive”. With `C[N+]1(C)[C@@H]2CC[C@H]1CC(OC(=O)[C@@H](CO)c1ccccc1)C2` (stereo not given in full), the activity, negative = inhibition result was “inactive”. The same measure, in the same setting: for `Oc1cccc2cccnc12` the value was -3.42% [at 11.4 µM].

Take `COc1ccc2c(c1)CCC1C2CC[C@]2(C)[C@H](NCCCCCCN3C(=O)C=CC3=O)CC[C@@H]12` (stereo not given in full): the activity, negative = inhibition result is “inactive”. Same read-out and setting: in the case of `COC(=O)Nc1nc2ccc(C(=O)c3cccs3)cc2[nH]1` it was “inactive”; in that of `CCCN1CCc2cc(O)cc3c2[C@H]1Cc1ccc(O)c(O)c1-3`, “inactive”; in that of `COC1=C[C@H]2C3=C([C@H]2C1=O)[C@H](NC(C)=O)CCc1cc(OC)c(OC)c(OC)c13`, -5.01% [at 25.6 µM]. Take `C=C1[C@@H]2CC[C@H]3[C@@]4(C)C[C@@H](O[C@@H]5O[C@H](CO)[C@H](OS(=O)(=O)O)[C@@H](OS(=O)(=O)O)[C@@H]5OC(=O)CC(C)C)C[C@@H](C(=O)O)[C@H]4CC[C@@]3(C2)[C@H]1O`: the activity, negative = inhibition entry is “inactive”. With `NC(N)=NCCN=C(N)N`, the activity, negative = inhibition was 0.983% [at 11.4 µM]. On to `CCN(CC)CCn1ncc2c(N)ncnc21`, for which the activity, negative = inhibition was -6.29% [at 11.4 µM]. For `CC(C)C12CN3CC(C(C)C)(CN(C1)C3c1cccnc1)C2=O` (stereo not given), the AC50 was 2.24 µM (active).

For `COC(=O)c1c(C)ccc2c(O)c3c(cc12)C(=O)c1c2c(cc(O)c1C3=O)[C@@]1(C)O[C@@](C)(O2)[C@@H](O)[C@H](N(C)C)[C@H]1O`, the activity, negative = inhibition was -1.78% [at 11.4 µM]. Regarding `CO[C@@H](C)[C@](O)(C(=O)OCC1=CCN2CC[C@@H](O)[C@H]12)C(C)C`, the activity, negative = inhibition entry is “inactive”. Still for that read-out and setting: in the case of `C[C@@H]1O[C@@H](O[C@H]2C[C@@H](O)[C@]3(CO)[C@@H]4[C@@H](O)C[C@]5(C)[C@H](C6=CC(=O)OC6)CC[C@@]5(O)[C@H]4CC[C@@]3(O)C2)[C@H](O)[C@H](O)[C@@H]1O` it was “inactive”; in that of `c1ccc(N2CC3(CCNCC3)C2)cc1`, “inactive”; in that of `CC(=O)OCC1=C(C(=O)O)N2C(=O)[C@@H](N)[C@@H]2SC1`, “inactive”.

Regarding `Nc1nnnn1CCO`, the activity, negative = inhibition is -6.3% [at 11.4 µM]. For `COCCCNC(=S)NC1CC2CCCC(C1)N2Cc1cccs1` (stereo not given), the activity, negative = inhibition entry is “inactive”. The same measure, in the same setting: for `NCCc1c[nH]c2ccc(C(N)=O)cc12` the value was “inactive”. For the molecule `O=C1CCCN1CC#CCN1CCCC1`, the activity, negative = inhibition entry was “inactive”. For the molecule `CN(C)C=C1C(=O)N(C2CCCCC2)C(=O)N(C2CCCCC2)C1=O`, the activity, negative = inhibition entry is “inactive”. Take `N[C@H](CCl)C(=O)O`: the activity, negative = inhibition entry is “inactive”. Take `COc1ccc2[nH]cc(C3=CCNCC3)c2c1`: the concentration at half-maximal activity (AC50) was 1.26 µM (active).

`Cc1nc2ccccc2cc1C[N+]12CN3CN(CN(C3)C1)C2`: the activity, negative = inhibition is -6.46% [at 11.4 µM]. Turning to `CCOP(=O)(OCC)c1nc(/C=C/c2ccccc2)oc1NCc1ccccc1`, the AC50 was 14.1 µM (active). On to `CC(Oc1ccc(-c2ccccc2)cc1)C(=O)O` (stereo not given), for which the activity, negative = inhibition was 4.5% [at 11.4 µM]. In the case of `COc1ccc(C(=O)O[C@H]2CC[C@@]3(C)[C@H]4CC[C@H]5[C@]3(C[C@]3(O)[C@H]6CN7C[C@H](C)CC[C@H]7[C@](C)(O)[C@]6(O)[C@H](O)C[C@]53O)O[C@]24O)cc1OC`, the activity, negative = inhibition was -3.45% [at 11.4 µM]. Turning to `CC(C)CNC(=S)NC1CC2CCCC(C1)N2Cc1ccco1` (stereo not given), the activity, negative = inhibition is 2.91% [at 2.29 µM]. For `CCn1cnc2c(Nc3cccc(Cl)c3)nc(N[C@@H]3CCCC[C@H]3N)nc21`, the AC50 was 12.6 µM (active). Consider `Cc1cccc(NC(=S)NC2CC3CCCC(C2)N3Cc2cccs2)c1` (stereo not given), for which the activity, negative = inhibition was -1.32% [at 2.29 µM]. The same measure, in the same setting: for `NC(=O)CN1CCCC1=O` the value was “inactive”; for `O[C@@H]1[C@H](O)[C@H]2[C@@H](O)CCN2C[C@@H]1O`, “inactive”.

As to `CC[C@H]1CN2CC[C@@H]1C[C@H]2[C@@H](O)c1ccnc2ccc(OC)cc12`, the activity, negative = inhibition result is “inactive”. For `Cc1ccccc1-c1cncnc1NCCc1cnc[nH]1`, the AC50 was 0.631 µM (active).

Regarding `O=C1Nc2ccc(I)cc2/C1=C/c1cc(Br)c(O)c(Br)c1`, the concentration at half-maximal activity (AC50) is 5.01 µM (active).

With `CO[C@@H]([CH2][Hg])CN1C(=O)c2ccccc2S1(=O)=O.Cn1c(=O)c2nc[nH]c2n(C)c1=O`, the activity, negative = inhibition is 2.75% [at 11.4 µM]. Turning to `C[C@](N)(CCP(=O)(O)O)C(=O)O`, the activity, negative = inhibition result was “inactive”. Turning to `CC[C@H]1CN2CCc3cc(OC)c(OC)cc3[C@H]2C[C@@H]1C[C@H]1NCCc2c1[nH]c1ccc(O)cc21`, the activity, negative = inhibition was -8.94% [at 11.4 µM].
